Measured values reported in PubChem BioAssay AID1345082 (National Center for Advancing Translational Sciences (NCATS), 2018).
About 4,000 (4.3%) of roughly 94,000 compounds were called active. Entries that show only a call come without a potency. Not shown: some 29% with an inconclusive outcome. The call rests on the fitted dose curve; in most records, active means well fitted inhibition curve with a large enough effect; inconclusive means small, poorly fitted or top-dose-only effect; inactive means no such curve, though single readings can be large or run the other way. This excerpt belongs to a sample that is enriched for actives.

Test: Cytotoxic Profiling in NIH 3T3 Cell Line of Diverse Libraries Using Quantitative High-Throughput Screening; further: nearly all actives have a fitted effect of over 55% in size
Details: NIH 3T3 viability, CellTiter-Glo ATP luminescence, 48-72 h; series mostly up to 96.7 µM
Source text: Cell-based phenotypic screening is a commonly used approach to discover biological pathways, novel drug targets, chemical probes and high-quality hit-to-lead molecules. Many hits identified from high-throughput screening campaign are ruled out through a series of follow-up potency, selectivity/specificity, and cytotoxicity assays. Prioritization of molecules with little or no cytotoxicity for a more in-depth downstream evaluation influence the future direction of projects, so cytotoxicity profiling of the screening libraries at early stage is essential for increasing the likelihood of candidate success. In this study, we analyzed results from a cell-based cytotoxicity screening campaign, comprising nearly 10,000 compounds in NCATS annotated libraries, and over 100,000 compounds in a diversity library, evaluated in four normal cell lines (HEK 293, NIH 3T3, CRL-7250 and HaCat) and a cancer cell line (KB 3-1, a HeLa subline) with overall screening outcomes, hit rates, pan-activity and selectivity. For the annotated library, we also examined the primary targets and mechanistic pathways regularly associated with cell death. To our knowledge, this is the first study to use high-throughput screening to profile large libraries for cytotoxicity assessment in both normal and cancer cell lines. In summary, the results generated here constitutes a valuable resource for the scientific community and provides insight on identifying cytotoxic compounds with particular mechanisms of action, and prioritizing compounds with suitable cytotoxicity profile for further evaluation.
NIH 3T3 cells were seeded into white 1536-well plates using a Multidrop Combi peristaltic dispenser (ThermoFisher, Waltham, MA) at a density of 400 cells/well in 5 uL of medium respectively. A pintool (Kalypsys) was used to transfer 23 nL of compound solution to the 1536-well assay plates. After 48 or 72 hr incubation at 37 degree Celsius, 5% CO2 and 95% humidity, 2.5 uL of CellTiter-Glo (Promega) was dispensed into each well using a dispenser (Aspect Automation, St. Paul, MN) with solenoid valves (Lee Valves, Westbrook CT). Plates were left at room temperature for 10 min before imaging the ATP-coupled luminescence using a ViewLux microplate imager (PerkinElmer, Waltham, MA).
Potency means the concentration at half of the fitted maximal effect.

Compound	Potency
CCn1nc(CNC(=O)C2CCC(=O)N(C3CCCC3)C2)c2ccccc21 (stereo not given)	inactive
CCC(CC)C(=O)N[C@H]1C[C@@H](Cc2cc(COc3ccccc3)on2)C1(C)C	70.8 µM (active)
Cc1noc(C)c1[S+](=O)([O-])N1CCC2(CC(C(C)C)=NO2)C1 (stereo not given)	inactive
Cc1cc(C2CCCN2C(=O)c2ccccc2)on1 (stereo not given)	inactive
CC1(C)[C@H](Cc2cc(CN3CCCCC3)on2)C[C@@H]1NS(C)(=O)=O	inactive
CC1=C[C@@H](CN2CCN(CCO)CC2)[C@H](C(C)C)C[C@H]1Cc1nnc(-c2ccc(C)cc2)o1	39.8 µM (active)
O=C(CCC1CCCN(S(=O)(=O)c2ccc(F)cc2)C1)NC1CCS(=O)(=O)C1 (stereo not given)	inactive
CNC(=O)[C@@H]1CN(C(=O)c2cccc(OC)c2)C[C@H]1COC	inactive
O=C(c1ccnc(-c2nnc3ccc(N4CCOCC4)nn23)c1)N1CCCCC1	20 µM (active)
COc1ccc(-c2cc(N3CCC(NC(=O)c4ccoc4)CC3)n[nH]2)cc1	inactive
COc1cncc(-c2cccc(COc3ccc4c(cnn4CC[S+](C)(=O)[O-])c3)c2)c1	56.2 µM (active)
COc1ccccc1C(=O)NCc1ccnc2[nH]ccc12	inactive
CCOc1ncccc1CNC(=O)c1cc(S(N)(=O)=O)ccc1F	inactive
O=c1cc(-c2cccnc2)oc2c(-c3cccc(CO)c3)nccc12	31.6 µM (active)
CC(=O)NC(C)c1nnc2n1CCN([S+](=O)([O-])c1ccccc1)C2 (stereo not given)	inactive
CC(C)CCN1CCC2(C1)C(=NC1CCCCC1)NC(=O)N2c1cc(F)cc(F)c1 (stereo not given)	35.5 µM (active)
CCN1c2cc(C(=O)NCc3cccc(F)c3)ccc2C(=O)N2CCCCCC21 (stereo not given)	inactive
COc1ccc(C(C)NC(=O)CN2C(=O)C(c3ccccc3)=NC2(C)C)cc1 (stereo not given)	inactive
COCCNC(=O)c1nc(-c2cc(Cl)cc(Cl)c2)c2ccccn12	inactive
O=c1c2c(n(Cc3ccccc3)n1-c1ccccc1)CN(Cc1ccn[nH]1)CC2	89.1 µM (active)
CC(C)(C)NC(=O)N1CCCC(c2nc(CCOCC3CCOCC3)no2)C1 (stereo not given)	inactive
c1cc(-c2ccc3c(c2)OCCCO3)n2ncnc2n1	inactive
O=C(NCCc1ccccc1)c1ccc2c(c1)OCCN(CCC(F)(F)F)C2	inactive
COc1ccc(S(=O)(=O)NCCc2noc(-c3ccncc3)n2)cc1	inactive

Compound	Potency
O=C(c1ccc(Cl)cc1)N1CCCC2(CNc3ncccc3[S+](=O)([O-])N2)C1 (stereo not given)	inactive
O=C(NCC1CN(Cc2ccccc2)CC12CN(c1ccccc1)C2)Nc1ccccc1 (stereo not given)	39.8 µM (active)
Cc1ccc(CN2C[C@@H](CO)[C@H](c3nc(C)no3)C2)nc1	inactive
CNC(=O)N1CCC(N2CC(OCC3CC3)C23CCCCC3)CC1 (stereo not given)	inactive
O=C([C@@H]1C[C@H](Oc2ccccc2)CN1S(=O)(=O)c1cccnc1)N1CCCC1	inactive
COc1ccc(-c2cc(N3CCCN(C(=O)c4ccc(C)cc4)CC3)n[nH]2)cc1	inactive
O=C(NCc1ccc2c(c1)OCO2)C1CN(C2CCCCC2)C(=O)N1 (stereo not given)	inactive
COc1cccc(-c2cc(C(=O)N3CCN(C(C)=O)CC3)c3cnn(C)c3n2)c1	inactive
O=C(Nc1ccc(Oc2ccccc2)cc1)O[C@@H]1CO[C@H]2[C@@H]1OC[C@@H]2NCC1CC1	inactive
Cc1ccccc1NC(=O)CN1C(=O)NC(c2ccccc2Cl)C2=C1COC2=O (stereo not given)	inactive
O=C(c1ccoc1)N1CC(Oc2ccc(-c3nc(-c4ccccc4)no3)cc2)C1	inactive
CC(=O)Nc1ccc(NC(=O)Cn2nc3c(cc2=O)CCCCC3)cc1	inactive
C[C@@H]1CN(C(=O)CNS(=O)(=O)c2cccs2)C[C@@]1(O)C1CC1	inactive
Cc1cc(=O)n(CC(=O)N2C[C@H](CO)C[C@H](CN(C)C)C2)nc1C	inactive
CC(C)NC(=O)C1(CCO)CC12CCOCC2 (stereo not given)	inactive
COc1cccc(CCC(=O)N2C[C@@H](Oc3ccccc3)C[C@@H]2C(=O)N2CCOCC2)c1	inactive
CC(C)NC(=O)C1CCC(=O)N1C1CCN(C(=O)c2ccc3c(c2)OCO3)CC1 (stereo not given)	inactive
O=C(C1CCC1)N1CCC(Oc2cccnc2)C1 (stereo not given)	inactive
O=C(O)[C@]12CCCN(Cc3ncc[nH]3)[C@@H]1CCN(Cc1ccncc1)C2	inactive
Cc1nn(-c2ccc(C(C)C)cc2)c(C)c1[C@@H]1C=C[C@@H](NC(=O)Nc2ccccc2)C1	50.1 µM (active)
Cc1ccc(S(=O)(=O)Nc2ccc(C)n(CC(=O)NCc3cccc(F)c3)c2=O)cc1	inactive
COc1ccc(-c2cc(C[C@H]3CNCC[C@H]3CC(=O)NCCN(C)C)no2)cc1	inactive
CCC1CN(Cc2cn(-c3ccccc3)nc2-c2ccc(OC)cc2F)CCO1 (stereo not given)	inactive
COc1ccccc1CNC(=O)CN1CC[C@](C)(O)[C@@H](O)C1	inactive

Compound	Potency
COc1ccc(CCC(=O)N2CCCC3(CC2)CN(C)C(=O)O3)cc1OC (stereo not given)	inactive
O=C(NC1CCN(c2nc3ncccc3o2)CC1)c1ccc(F)cc1	inactive
COc1ccc(Cn2c(=O)c(C(=O)N3CCN(C(=O)Nc4ccccc4)CC3)nc3cccnc32)cc1	inactive
CN1CCC(N2CCC[C@H]2c2nc(-c3ccc(OC4CCCCC4)nc3)no2)CC1	28.2 µM (active)
CC(C)C(=O)N1CCC(OC2CCN(Cc3ccccc3)CC2)CC1	inactive
CNC(=O)c1cc(C)nc2onc(C3CCN(C(=O)C4CCCCC4)C3)c12 (stereo not given)	inactive
Cc1nn2c(c1-c1ccnn1C(C)C)N(CC1CCOCC1)CCC2	31.6 µM (active)
Cc1oc(-c2cc(F)ccc2F)nc1CN1CCN(c2ccccc2)CC1C (stereo not given)	inactive
O=C(c1ccccc1Cl)N1CC2(Cc3ccccc3NC2=O)C1	inactive
O=C1CO[C@H]2CN(C3CCC3)C[C@H]2N1Cc1ccc(OC(F)(F)F)cc1	89.1 µM (active)
CC/C=C/CC(=O)N1CCC2(CCN(Cc3cccnc3)CC2)C(CO)C1 (stereo not given)	inactive
COc1ccc(CN2CCN3C(=O)N(c4ccccc4)C[C@H]3C2)cn1	inactive
CCNC(=O)[C@@H]1C[C@@H](NC(=O)c2csc(C)c2CC)CN1C1CCCC1	inactive
Cc1noc(C)c1[S+](=O)([O-])N1CCC2(CC1)C(=O)NN=C2c1cccnc1	inactive
COCCNC(=O)c1ccc2nnc(-c3cccc(C(F)(F)F)c3)n2c1	inactive
O=C1CCCCC(CNC(=O)c2cc(F)ccc2F)N1 (stereo not given)	inactive
O=C(CCn1ccc(=O)[nH]c1=O)N1CCn2nc(Cc3ccccc3)cc2C1	inactive
CC(C)Cc1ccc(CN2CCC3(CC2)Cc2ccccc2CNC3=O)cc1	25.1 µM (active)
COCC(=O)N[C@@H]1CN(Cc2ccc(F)c(OC)c2)C[C@H]1CO	inactive
Cc1ccccc1C(=O)N1CCC2(CC1)OCC(C(=O)N1CCOCC1)N2C(=O)c1cccc(F)c1 (stereo not given)	inactive
CC1=C[C@@H](CN2CCC(O)CC2)[C@H](C(C)C)C[C@H]1Cc1nnc(-c2ccccc2F)o1	112 µM (active)
O=C(Nc1ccsc1)N[C@H]1C[C@H]2C(=O)NC[C@@H](CCC(=O)N3CCC(O)CC3)N2C1	inactive
O=C(c1ccccc1)N1CCCCC1c1nc(C2CC2)n[nH]1 (stereo not given)	inactive
COCc1nc(-c2ccc(OC3CNC3)cc2)no1	inactive

Compound	Potency
Cn1ccnc1CN1CCCC(CCC(=O)Nc2ccccc2F)C1 (stereo not given)	inactive
C=CCN(C)C(=O)C[C@@H]1c2nc(NC(=O)c3ccc(C(C)(C)C)cc3)sc2C[C@@H]2[C@](C)(CO)[C@H](O)CC[C@]21C	28.2 µM (active)
COCCc1noc(C2Cc3ccccc3N2C(=O)NCc2ccco2)n1 (stereo not given)	inactive
Cc1cnc(C2CCC2)n1CCNS(=O)(=O)c1cc(F)ccc1F	inactive
Cn1cnc(S(=O)(=O)N[C@H]2CCN(C(=O)CSCC(=O)O)[C@H](C(=O)N[C@H](Cc3ccccc3)C(N)=O)C2)c1	inactive
COc1cccc(S(=O)(=O)N2CCC3(CC2)CC2C(=O)NCCN2C3)c1 (stereo not given)	inactive
Cc1noc(C)c1[S+](=O)([O-])NC1CCN(Cc2cccc(-c3ccc(F)c(F)c3)c2)CC1	14.1 µM (active)
CCCN(CC1CCOC1)C(=O)Nc1ccccc1C(F)(F)F (stereo not given)	inactive
CCc1cc(=O)n(CC(=O)Nc2cccc(C(C)=O)c2)c(-c2ccccc2)n1	35.5 µM (active)
Cc1ccc(NC(=O)NC[C@H]2O[C@@H](CC(=O)N3CCN(c4ccccc4)CC3)[C@H](O)[C@@H]2O)cc1	inactive
CN(Cc1nccn1C)C(=O)c1cc(CN2CCC(Cc3ccccc3)CC2)on1	inactive
O=C(CCc1conc1-c1ccccc1F)NCc1cccc(Cl)c1	inactive
O=C(NC1CCCN(Cc2ccc(-c3cncnc3)cc2)C1)c1ccccc1 (stereo not given)	inactive
O=C(Cn1nc2c(cc1=O)CCCC2)NCc1cccc(F)c1	inactive
CCc1cccc(NC(=O)CN2C(=O)NC(c3ccc(Cl)cc3)C3=C2COC3=O)c1 (stereo not given)	25.1 µM (active)
CCCNc1cc(N2CCC(CCC(=O)Nc3ccc(C)cc3)CC2)ncn1	inactive
CCn1cnnc1CC1CCN(C(=O)C2CCN(Cc3nc(-c4cccc(C)c4)oc3C)CC2)CC1	inactive
O=C(COc1ccc(NC(=O)C2CC2)cn1)NCc1ccc(F)cc1F	inactive
Cc1ccc2c(c1)C(C[C@H]1CN(C(=O)NC(C)C)CC[C@H]1CC(=O)O)=NCC2	inactive
COc1cccc([S+](=O)([O-])N2CCC3(C2)N=C(c2ccncc2)C(=O)N3)c1 (stereo not given)	inactive
CC(C)c1noc(-c2ccn3c(CNC(=O)c4ccc5ccccc5n4)nnc3c2)n1	inactive
CCn1cc(Cl)c(C(=O)N2CCCn3cc(-c4ccccc4)nc32)n1	inactive
COc1cccc(CN2CC3(C2)C(=O)N(Cc2ccccc2F)C(=O)[C@@H]2C[C@@H](O)CN23)c1	inactive
